# According to PubChem BioAssay AID687014 (The Scripps Research Institute Molecular Screening Center, 2013):
# About 6,800 (1.8%) of roughly 370,000 compounds were called active.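 The calls were made as follows: active = activation above a cutoff set at the mean of all screened compounds plus 3 SD (cut at about 10% in these data); inactive = the rest.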 For the sample, actives were picked, then their nearest neighbours and some compounds at random.
# Tested on: Nuclear hormone receptor DAF-12 (Heterodera glycines), GAL4 fusion
# Test: hgDAF-12 GAL4 fusion reporter activation – cell-based, luminescence, HEK293, UAS-luciferase, primary screen (AID 687014);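 also: 0% = DMSO wells and 100% = sodium butyrate wells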
# Conditions: HEK293 GAL4-hgDAF12 UAS-luciferase reporter, agonist luminescence; at 6.8 µM; active compounds read high; normalized to butyrate control
row,SMILES,activation
1,COc1ccc(/C=C2\CC3(OC(C)=O)CCCN2C3)cc1 (configuration not stated),-5.68% (inactive)
2,Cc1ccc(C(=O)NNc2ncnc3ccccc23)cc1,16% (active)
3,O=C(NCCC1=CCCCC1)c1ccc(Cl)c([N+](=O)[O-])c1,4.8% (inactive)
4,CCOC(=O)c1cc(S(=O)(=O)NCCc2ccc(OC)c(OC)c2)cn1C,0.63% (inactive)
5,COC(=O)[C@H](C(C)C)N1CCc2nnn(Cc3ccc(C)cc3)c2-c2ccccc2S1(=O)=O,1.86% (inactive)
6,CC(C)(C)n1nc2c(c1NC(=O)c1ccc(S(=O)(=O)N3CCCC3)cc1)CS(=O)C2 (configuration not stated),-0.9% (inactive)
7,CC1C/C(=N/NC(=O)c2cccs2)CC(C)(C)C1 (configuration not stated),14% (active)
8,CCc1c(C)c2c(C)[nH]nc2oc1=O,-1.18% (inactive)
9,C=CCNc1cnn(-c2ccc(C)cc2)c(=O)c1Cl,12.7% (active)
10,O=C1C2C3C=CC(C4CC34)C2C(=O)N1/N=C/c1ccc(-c2ccccc2[N+](=O)[O-])o1 (configuration not stated),-3.65% (inactive)
11,CCNc1nc(-c2cc3ccccc3o2)cs1,12.5% (active)
12,CCn1c2ccc(F)cc2c2nnc(SCCN3CCOCC3)nc21,0.7% (inactive)
13,CN1C(=O)c2cc(NS(C)(=O)=O)ccc2OC[C@@H]2O[C@@H](CC(=O)NCc3ccc(-c4ccccc4)cc3)CC[C@H]21,-3.14% (inactive)
14,CC(NS(=O)(=O)c1ccc(Cl)cc1)C(=O)Nc1ccc2c(c1)OCCO2 (configuration not stated),1.96% (inactive)
15,CCCCCn1nnnc1-c1nc2cc3ccccc3cc2[nH]c1=O,0.65% (inactive)
16,Cc1ccc(NC(=O)c2cc3ccccc3o2)cc1,15.2% (active)
17,O=C(Nc1ccccc1)Nc1nnc(COc2ccccc2F)s1,-2.63% (inactive)
18,O=C(O)C1CCCN1S(=O)(=O)c1ccc(Br)cc1 (configuration not stated),0.88% (inactive)
19,CN(C(=O)CSc1nnc(Nc2ccccc2)s1)C1CCS(=O)(=O)C1 (configuration not stated),1.71% (inactive)
20,O=C(CNC(=O)c1ccccc1)OC(C(=O)Nc1cc([N+](=O)[O-])ccc1F)c1ccccc1 (configuration not stated),6.44% (inactive)
21,C=C(C)C#CC(Cc1ccccc1)NCC1CC1 (configuration not stated),1.34% (inactive)
22,CCc1ccc(NC(=O)Cn2nnc(C(=O)NCc3ccc4c(c3)OCO4)c2N)cc1,-0.22% (inactive)
23,Cc1ccc(Cn2cc(CN3[C@@H](C)COc4cc(Br)ccc4S3(=O)=O)nn2)cc1,-0.49% (inactive)
24,C[C@H](C(=O)N(C)c1ccccc1)[C@@H](O)c1ccc2ccccc2c1,-1.62% (inactive)
25,Oc1ccccc1-c1cc(-c2ccc(Cl)cc2)n[nH]1,20.1% (active)
26,CCCOc1ccc(Oc2c(Cl)cnn(Cc3cccc4ccccc34)c2=O)cc1,-0.9% (inactive)
27,O=C(O)Cn1cnc2c(NCc3ccccc3)ncnc21,1.82% (inactive)
